Test results reported in PubChem BioAssay AID2783 (National Center for Advancing Translational Sciences (NCATS), 2010).
Results filed as inconclusive are left out. Activity calls are given as the source filed them. The call rests on the fitted dose curve; in most records, active means well fitted inhibition curve with a large enough effect in the polarisation, with a control signal flat (not every such curve was filed as active); inconclusive means small, poorly fitted or top-dose-only effect, or effect the other way, or a change in a side signal; inactive means no such curve, though single readings can be large or run the other way; the % refers to the polarisation.

These compounds were tested against Menin (Homo sapiens) (UniProt O00255) (assay: Confirmation of Inhibitors Targeting the Menin-MLL Interaction in MLL Related Leukemias: Competition With Fluorescein Labeled MLL-derived Peptide). Settings: Fluorescence polarization, fluorescein-MLL peptide displacement from menin; series mostly up to 100 µM.
Menin (Homo sapiens), sequence (O00255 whole entry, looked up): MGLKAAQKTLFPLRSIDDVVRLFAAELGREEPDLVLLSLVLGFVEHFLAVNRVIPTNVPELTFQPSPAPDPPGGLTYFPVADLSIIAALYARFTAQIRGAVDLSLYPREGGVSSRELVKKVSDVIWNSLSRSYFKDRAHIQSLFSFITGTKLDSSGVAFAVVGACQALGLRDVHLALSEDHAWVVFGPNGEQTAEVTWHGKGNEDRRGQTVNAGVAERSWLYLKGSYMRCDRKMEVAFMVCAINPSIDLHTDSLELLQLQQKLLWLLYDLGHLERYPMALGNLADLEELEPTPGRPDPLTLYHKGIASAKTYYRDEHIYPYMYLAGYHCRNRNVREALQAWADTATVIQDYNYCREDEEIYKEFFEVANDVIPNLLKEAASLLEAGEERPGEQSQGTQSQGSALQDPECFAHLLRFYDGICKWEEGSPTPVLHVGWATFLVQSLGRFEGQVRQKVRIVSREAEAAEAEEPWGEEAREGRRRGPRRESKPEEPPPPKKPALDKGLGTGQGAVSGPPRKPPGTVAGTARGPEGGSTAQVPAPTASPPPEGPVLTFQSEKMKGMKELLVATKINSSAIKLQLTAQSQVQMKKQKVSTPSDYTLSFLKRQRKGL
`C[C@@H]1CC[C@@]2(NC1)O[C@H]1C[C@H]3[C@@H]4CC=C5C[C@@H](O)CC[C@]5(C)[C@H]4CC[C@]3(C)[C@H]1[C@@H]2C` was tested, and the outcome was “inactive”.
For `CC[C@]12C=CCN3CC[C@@]4(c5ccc(OC)cc5N(C)[C@H]4[C@@](O)(C(=O)OC)[C@@H]1OC(C)=O)C32` (stereo not given in full), the outcome was “inactive”.
`O=C(O)CN1C(=O)CN=C(c2ccccn2)c2cc(Cl)ccc21` was tested, and the outcome was “inactive”.
`Cc1cc(C(=O)NP(=O)(N2CCOCC2)N2CCOCC2)c(C)n1C1CC1` was tested, and the outcome was “inactive”.
For `CCOC(=O)Cc1csc(NC(=O)c2c(O)c3ccccc3n(CCC(C)C)c2=O)n1`, the outcome was “inactive”.
In the case of `O=C1NC(=O)C(=Cc2ccc3ccccc3c2)C(=O)N1`, the outcome is reported as “inactive”.
`O=c1oc2ccccc2c(O)c1C(c1ccccn1)c1c(O)c2ccccc2oc1=O` was tested, and the outcome was “inactive”.
With `CCCCCn1c(=O)c(C(=O)Nc2nc(CC(=O)OCC)cs2)c(O)c2ccccc21` the outcome was “inactive”.
In the case of `O=C(Nc1ccc2ccccc2c1)c1nn(C23CC4CC(CC(C4)C2)C3)cc1Br`, the outcome is reported as “inactive”.
`C[N+](C)(C)CC#CCN1CCCC1=O` was tested, and the outcome was “inactive”.
With `OC12C3C4CC5C6C4C1C6C(C53)N2CCc1cccc(F)c1` (stereo not given) the outcome was “inactive”.
For `COc1ccc(C(O)P(=O)(Oc2ccccc2)Oc2ccccc2)cc1` (stereo not given), the outcome was “inactive”.
With `COc1cc(/C=N/n2cnnc2)ccc1OC(=O)N(C)C` the outcome was “inactive”.
In the case of `CCOP(=O)(OCC)C(NC(=O)c1ccccc1C)C(Cl)(Cl)Cl` (stereo not given), the outcome is reported as “inactive”.
For `CCCCn1c(=O)c(C(=O)Nc2ccsc2C(=O)OC)c(O)c2ccccc21`, the outcome was “inactive”.
